ELG1 genotoxic = induces genotoxicity in HEK293T cells with luciferase-tagged ELG1. HEK293T ELG1-luciferase reporter, luminescence, 16 h. Potency, µM (titrated, usually from 46 µM), most hits filed as activators. 330,000 compounds, 1.3% hits. AID 504466; further: nearly all actives have a fitted effect of over 60% in size
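Screening used a luciferase reporter fused to human ELG1 in HEK293T cells. Luminescence was read on a CCD plate imager after 16 hr exposure and 30 min ONE-Glo incubation.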
FLuc modulator = counter-screen for miR-21 project: firefly luciferase inhibitors or activators; Potency, µM (top dose mostly 57.5 µM), hits mostly inhibitors; 360,000 compounds, 6.9% hits; AID 588342; purified FLuc, Km substrates, luminescence inhibition; P08659; further: nearly all actives have a fitted effect of over 55% in size
Target sequence (P08659 whole entry, looked up): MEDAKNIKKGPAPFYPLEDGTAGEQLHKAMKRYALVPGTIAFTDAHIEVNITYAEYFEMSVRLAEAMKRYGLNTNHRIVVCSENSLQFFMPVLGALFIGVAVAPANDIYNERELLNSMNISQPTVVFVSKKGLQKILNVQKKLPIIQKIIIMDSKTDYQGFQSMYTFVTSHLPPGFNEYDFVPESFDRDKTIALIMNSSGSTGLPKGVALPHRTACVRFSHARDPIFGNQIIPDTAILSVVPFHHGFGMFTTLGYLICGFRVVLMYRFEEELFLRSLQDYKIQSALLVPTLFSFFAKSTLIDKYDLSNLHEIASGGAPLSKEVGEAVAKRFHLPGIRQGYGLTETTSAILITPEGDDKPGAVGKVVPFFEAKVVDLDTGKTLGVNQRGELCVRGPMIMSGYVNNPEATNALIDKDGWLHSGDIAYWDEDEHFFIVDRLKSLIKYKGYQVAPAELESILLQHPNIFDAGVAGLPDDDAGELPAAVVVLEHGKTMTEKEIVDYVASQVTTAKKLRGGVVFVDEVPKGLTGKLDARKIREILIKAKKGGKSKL
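Biochemical qHTS of compounds, final roughly 60 µM downward over six points, against 10 nM purified firefly luciferase using Km concentrations of substrates (10 uM D-luciferin, 10 uM ATP) in Tris acetate pH 7.5 buffer; luminescence output.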
Rab9 promoter act = Rab9 promoter activation; AID 485297; Huh7 Rab9 promoter-luciferase reporter, luminescence, 24 h; 320,000 compounds, 2.8% hits; Potency, µM (series often up to 9.22 µM), hits mostly activators; further: nearly all actives have a fitted effect of over 60% in size
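Luciferase signal after 10 min detection reagent at ambient indicates Rab9 promoter upregulation; stably transfected Huh7 cells were treated 24 h with compound in DMSO at 37 °C, 5% CO2.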
NPC1 promoter act = activates the NPC1 promoter; Potency, µM (titrated, usually from 9.22 µM), most hits filed as activators; 320,000 compounds, 2.4% hits; AID 485313; Huh7 NPC1 promoter luciferase reporter, 24 h; further: nearly all actives have a fitted effect of over 60% in size
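Luminescence from an NPC1 promoter-driven luciferase reporter in stably transfected Huh7 cells was measured after 24 h compound treatment at 37 °C, followed by 10 min ambient incubation with luciferase detection reagent.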
SMN2 splice enh = enhancers of SMN2 splice variant expression; Potency, µM (series often up to 46.1 µM), usual class: activators; 210,000 compounds, 2.8% hits; HEK293 SMN2-luciferase splicing reporter, luminescence, 30-36 h; further: nearly all actives have a fitted effect of over 55% in size
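HEK293 cells carry an SMN2 […]–luciferase reporter in which exon 7 inclusion puts luciferase in frame. Cells were plated 10-12 h before compound addition, then incubated 30-36 h at 37C. ONE-Glo luminescence was read; sodium butyrate at 4.5 mM final served as control.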
Numbers stand for hits; [ ] = another dose, or the depositor's remark. The list is not random: actives were taken first. Their share in the collection is about 7.5%. The call rests on the fitted dose curve; in most records, active means well fitted curve in the direction sought with a large enough effect; inconclusive means small, poorly fitted or top-dose-only effect, or another doubt; inactive means no such curve, though single readings can be large; an effect the other way counts as inactive or inconclusive.

How did Oc1ccc(Br)cc1/C=N/Nc1ncc(-c2ccccc2)cn1 do in these assays?
ELG1 genotoxic: inactive; FLuc modulator: inactive; Rab9 promoter act: inactive; NPC1 promoter act: inactive; SMN2 splice enh: inactive

What do the screens show for `COc1ccc(NC(=S)N2CCN(S(=O)(=O)c3ccc(F)cc3)CC2)cc1OC`?
ELG1 genotoxic: inactive; FLuc modulator: inactive; Rab9 promoter act: inactive; NPC1 promoter act: inactive

Results for CS(=O)(=O)c1ccc2nc(NC(=O)C3CC(=O)N(c4ccc(F)cc4)C3)sc2c1 (stereo not given) ?
ELG1 genotoxic: inactive; FLuc modulator: inactive; Rab9 promoter act: inactive; NPC1 promoter act: inactive

What do the screens show for `CN(CC(=O)OCC(=O)NCC(F)(F)F)S(=O)(=O)c1ccc(Cl)cc1`?
ELG1 genotoxic: inactive; FLuc modulator: inactive; Rab9 promoter act: inactive; NPC1 promoter act: inactive; SMN2 splice enh: inactive

How did O=C(CSc1nnc(-c2ccc(O)cc2)o1)Nc1ccccc1Br do in these assays?
ELG1 genotoxic: 10µM; Rab9 promoter act: 3.2µM; NPC1 promoter act: 2.8µM

How did C[C@@H](NC(=O)c1nc[nH]c1C(=O)NC1CCN(C(=O)OC(C)(C)C)CC1)c1ccccc1 do in these assays?
ELG1 genotoxic: inactive; FLuc modulator: inactive; Rab9 promoter act: inactive; NPC1 promoter act: inactive

What do the screens show for `O=C(O)CCSc1nnc(-c2ccc3c(c2)OCO3)o1`?
ELG1 genotoxic: inactive; FLuc modulator: 13µM; Rab9 promoter act: inactive; NPC1 promoter act: inactive; SMN2 splice enh: inactive

How did N#Cc1c(NC(=O)c2ccccc2)sc2c1CCC2 do in these assays?
ELG1 genotoxic: 2.91µM; FLuc modulator: 2.69µM; Rab9 promoter act: 0.631µM; NPC1 promoter act: inconclusive; SMN2 splice enh: 2.24µM

Results for COc1ccc(/C=N/Nc2cc(C)nc(N3CCOCC3)n2)cc1OC ?
ELG1 genotoxic: inactive; FLuc modulator: 6.7µM; Rab9 promoter act: inactive; NPC1 promoter act: inactive

How did CC(C)C(NC(=O)C1CCCCC1)C(=O)Nc1ccncc1 (stereo not given) do in these assays?
ELG1 genotoxic: inactive; FLuc modulator: inactive; Rab9 promoter act: inactive; NPC1 promoter act: inactive; SMN2 splice enh: inactive

How did CCN(CC)c1ccc(NC(=O)CCCOc2cccc(C)c2)cc1 do in these assays?
ELG1 genotoxic: inactive; FLuc modulator: inactive; Rab9 promoter act: inactive; NPC1 promoter act: inactive; SMN2 splice enh: inactive

How did CCOC(=O)c1cc(-c2ccc3c(c2)OCO3)nc2onc(C)c12 do in these assays?
ELG1 genotoxic: inactive; FLuc modulator: inactive; Rab9 promoter act: inactive; NPC1 promoter act: inactive; SMN2 splice enh: inactive

What do the screens show for `CSc1ccccc1NC(=O)C(=O)c1c[nH]c2ccccc12`?
ELG1 genotoxic: inactive; FLuc modulator: 15µM; Rab9 promoter act: inconclusive; NPC1 promoter act: inactive; SMN2 splice enh: inconclusive

Results for CCCOc1ccc(-c2nnc(-c3cccs3)o2)cc1 ?
ELG1 genotoxic: inconclusive; FLuc modulator: 0.67µM; Rab9 promoter act: 0.56µM; NPC1 promoter act: 0.71µM; SMN2 splice enh: 4.5µM

What do the screens show for `Cc1cccc(CN2CCCC(C(=O)c3ccc4c5c(cccc35)CC4)C2)n1` (stereo not given)?
ELG1 genotoxic: inactive; FLuc modulator: inactive; Rab9 promoter act: inactive; NPC1 promoter act: inactive

How did COC1=C(OC)C(=O)c2ccccc2C1=O do in these assays?
Rab9 promoter act: inactive; NPC1 promoter act: inactive; SMN2 splice enh: inactive

Results for O=S(=O)(c1ccccc1)c1nc(-c2cccs2)oc1SCc1ccc(F)cc1 ?
FLuc modulator: inactive; SMN2 splice enh: inactive

What do the screens show for `Nc1cc(Cl)nc(N/N=C/c2ccccc2[N+](=O)[O-])n1`?
ELG1 genotoxic: inactive; FLuc modulator: 24µM; Rab9 promoter act: inconclusive; NPC1 promoter act: inconclusive; SMN2 splice enh: inconclusive

What do the screens show for `C/C(=N\NC(=S)Nc1ccc(F)cc1)c1ccc2c(c1)OCCO2`?
ELG1 genotoxic: inactive; FLuc modulator: inconclusive; Rab9 promoter act: inactive; NPC1 promoter act: inactive; SMN2 splice enh: inactive

How did O=C(CSc1ncccn1)N1CCN(S(=O)(=O)c2ccccc2)CC1 do in these assays?
ELG1 genotoxic: inactive; FLuc modulator: inactive; Rab9 promoter act: inactive; NPC1 promoter act: inactive

How did CCC(=O)Nc1ccc2nc(C3CC3)n(Cc3ccc(C(C)(C)C)cc3)c(=O)c2c1 do in these assays?
ELG1 genotoxic: 1.64µM; FLuc modulator: 1.51µM; Rab9 promoter act: inconclusive; NPC1 promoter act: 0.316µM

How did CC(Cl)C(=O)NC(=O)NC12CC3CC(CC(C3)C1)C2 (stereo not given) do in these assays?
ELG1 genotoxic: inactive; FLuc modulator: inactive; Rab9 promoter act: inactive; NPC1 promoter act: inactive

How did CC(=O)Nc1ccc(Nc2nc(-c3sc(NC(C)=O)nc3C)cs2)cc1 do in these assays?
ELG1 genotoxic: inactive; FLuc modulator: inconclusive; Rab9 promoter act: inactive; NPC1 promoter act: inactive

What do the screens show for `CC(=O)c1cccc(N2C(=O)CN(S(C)(=O)=O)CC2(C)C(=O)NC2CCCC2)c1` (stereo not given)?
FLuc modulator: inactive

Results for O=C(OCc1ccccc1)c1ccc(Br)o1 ?
ELG1 genotoxic: inactive; FLuc modulator: inactive; Rab9 promoter act: inactive; NPC1 promoter act: inactive; SMN2 splice enh: inactive

What do the screens show for `CCOc1ccc(NC(=O)c2cccc3c2C(=O)N(CCOC)C3)cc1`?
ELG1 genotoxic: inactive; FLuc modulator: 6.7µM; Rab9 promoter act: inactive; NPC1 promoter act: inactive; SMN2 splice enh: inactive

Results for COc1ccc(N2CCN(C(CNC(=O)C(=O)NC3CC3)c3ccco3)CC2)cc1 (stereo not given) ?
ELG1 genotoxic: inactive; FLuc modulator: inactive; Rab9 promoter act: inactive; NPC1 promoter act: inactive

What do the screens show for `O=C(Nc1ccc(F)c([N+](=O)[O-])c1)c1ccc2c(c1)OCCO2`?
ELG1 genotoxic: inactive; FLuc modulator: 6.01µM; Rab9 promoter act: inconclusive; NPC1 promoter act: inactive; SMN2 splice enh: inactive

What do the screens show for `O=C(Nc1ccc2c(c1)OCO2)c1cc2nc(C3CC3)cc(C(F)(F)F)n2n1`?
ELG1 genotoxic: inactive; FLuc modulator: inactive; Rab9 promoter act: inactive; NPC1 promoter act: inactive; SMN2 splice enh: inactive

How did COc1ccccc1N1CCN(C(=O)Cn2ncc3c2-c2cc(C)ccc2OC3)CC1 do in these assays?
FLuc modulator: inactive; SMN2 splice enh: inactive

What do the screens show for `c1ccc2nc(-c3ccc(-n4ccnc4)cc3)ccc2c1`?
ELG1 genotoxic: 2.59µM; FLuc modulator: 3.38µM; Rab9 promoter act: 0.631µM; NPC1 promoter act: 1µM

What do the screens show for `Cc1ccc(NC(=O)c2cnccn2)nc1`?
ELG1 genotoxic: inactive; FLuc modulator: 9.5µM; Rab9 promoter act: inactive; NPC1 promoter act: inactive

What do the screens show for `Cc1noc(C)c1COC(=O)CCc1nc2ccccc2c(=O)[nH]1`?
ELG1 genotoxic: inactive; FLuc modulator: inactive; Rab9 promoter act: inactive; NPC1 promoter act: inactive; SMN2 splice enh: inactive

How did Cc1cc(OC(=O)c2cccs2)ccc1C(C)C do in these assays?
ELG1 genotoxic: inactive; FLuc modulator: 3.01µM; Rab9 promoter act: inactive; NPC1 promoter act: inactive; SMN2 splice enh: inactive

How did CC(=Nc1ccc(C)c(C)c1)C1=C(O)CSC1=O do in these assays?
ELG1 genotoxic: 18.4µM; FLuc modulator: 10.7µM; Rab9 promoter act: inconclusive; NPC1 promoter act: inactive; SMN2 splice enh: inconclusive

Results for Cc1ccc(C2=C/C(=C/c3cccnc3)C(=O)O2)c(C)c1 ?
ELG1 genotoxic: inactive; FLuc modulator: 6µM; Rab9 promoter act: inactive; NPC1 promoter act: inactive; SMN2 splice enh: inactive
